Laboratory results as given in PubChem BioAssay AID1159580 (chemical genetic matrix, 2015).
Several values for one entry are separate records, joined by “and”; a condition that tells them apart may be missing. Equal entries are not always repeated. In all, about 5,500 compounds went through this assay and about 2,000 (36%) were called active. About 18% were inconclusive and are not listed. No stated cut-off is given here; in the data, active means normalized growth mostly below about 0.91 (no sharp cut-off); inconclusive means no clear call, values can overlap the other calls; inactive means mostly above about 0.92. The list shows a part of the results.

Experiment: chemical genetic growth profiling, strain panel (AID 1159580);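 further: tested at 20 µM; growth read once vehicle control cultures reached saturation at 30 °C; 1 = growth at the plate median or of vehicle wells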
Conditions: S. cerevisiae deletion strains, growth OD

Measured: normalized growth

OCC(O)CN1CCN(c2ccccc2)CC1 (stereo unspecified)
inactive: locus YAL013W, strain DEP1, stronger effect = lower value 0.995 | locus YAL021C, strain ccr4, stronger effect = lower value 0.923 | locus YAL026C, strain drs2, stronger effect = lower value 0.982 | locus YAL030W, strain snc1, stronger effect = lower value 0.996 | locus YBL061C, strain skt5, stronger effect = lower value 0.989 | locus YBR009C, strain hhf1, stronger effect = lower value 1 | locus YBR021W, strain FUR4, stronger effect = lower value 0.972 | locus YBR023C, strain chs3, stronger effect = lower value 0.997 | locus YBR171W, strain sec66, stronger effect = lower value 0.968 | locus YBR229C, strain ROT2, stronger effect = lower value 0.984 | locus YBR231C, strain swc5, stronger effect = lower value 0.999 | locus YBR279W, strain paf1, stronger effect = lower value 0.974 | locus YCL011C, strain gbp2, stronger effect = lower value 0.977 | locus YCL016C, strain dcc1, stronger effect = lower value 0.988 | locus YCL029C, strain bik1, stronger effect = lower value 0.978 | locus YCL061C, strain MRC1, stronger effect = lower value 0.973 | locus YCL069W, strain vba3, stronger effect = lower value 0.989 | locus YCR088W, strain abp1, stronger effect = lower value 0.98 | locus YDL005C, strain med2, stronger effect = lower value 0.963 | locus YDL035C, strain GPR1, stronger effect = lower value 1.02 | locus YDL040C, strain nat1, stronger effect = lower value 0.979 | locus YDL074C, strain BRE1, stronger effect = lower value 0.984 | locus YDL101C, strain DUN1, stronger effect = lower value 0.984 | locus YDL134C, strain PPH21, stronger effect = lower value 0.991 | locus YDL185W, strain tfp1, stronger effect = lower value 0.99 | locus YDL192W, strain arf1, stronger effect = lower value 0.995 | locus YDR001C, strain nth1, stronger effect = lower value 0.98 | locus YDR069C, strain doa4, stronger effect = lower value 0.982 | locus YDR101C, strain arx1, stronger effect = lower value 0.965 | locus YDR137W, strain rgp1, stronger effect = lower value 0.95 | locus YDR150W, strain NUM1, stronger effect = lower value 1 | locus YDR159W, strain sac3, stronger effect = lower value 1.01 | locus YDR162C, strain NBP2, stronger effect = lower value 1.01 | locus YDR195W, strain ref2 0.967 | locus YDR297W, strain sur2, stronger effect = lower value 0.982 | locus YDR318W, strain mcm21, stronger effect = lower value 0.989 | locus YDR334W, strain swr1, stronger effect = lower value 0.945 | locus YDR335W, strain msn5, stronger effect = lower value 0.978 | locus YDR388W, stronger effect = lower value 0.991 | locus YDR392W, strain spt3, stronger effect = lower value 0.931 | locus YDR502C, strain sam2, stronger effect = lower value 0.995 | locus YEL003W, strain gim4, stronger effect = lower value 0.938 | locus YEL037C, strain rad23, stronger effect = lower value 0.986 | locus YEL061C, strain CIN8 (second series), stronger effect = lower value 0.985 | locus YEL061C, strain CIN8, stronger effect = lower value 1 | locus YER015W, strain faa2, stronger effect = lower value 1 | locus YER016W, strain bim1, stronger effect = lower value 0.991 | locus YER110C, stronger effect = lower value 0.988 | locus YER111C, strain swi4, stronger effect = lower value 0.983 | locus YER155C, strain BEM2 (second series), stronger effect = lower value 1 | locus YER155C, strain BEM2, stronger effect = lower value 0.977 | locus YER167W, strain BCK2, stronger effect = lower value 1.01 | locus YGL078C, strain dbp3, stronger effect = lower value 0.991 | locus YGL086W, strain mad1, stronger effect = lower value 0.998 | locus YGL167C, strain pmr1, stronger effect = lower value 0.998 | locus YGL173C, strain kem1, stronger effect = lower value 0.978 | locus YGL227W, strain vid30, stronger effect = lower value 0.985 | locus YGL240W, strain doc1, stronger effect = lower value 1.01 | locus YGL248W, strain PDE1, stronger effect = lower value 0.975 | locus YGL253W, strain hxk2, stronger effect = lower value 0.993 | locus YGR078C, strain PAC10, stronger effect = lower value 0.99 | locus YGR135W, strain pre9, stronger effect = lower value 0.98 | locus YGR229C, strain SMI1, stronger effect = lower value 1.01 | locus YGR252W, strain gcn5, stronger effect = lower value 1.08 | locus YHR013C, strain ard1, stronger effect = lower value 0.953 | locus YHR027C, strain rpn1, stronger effect = lower value 0.984 | locus YHR030C, strain SLT2, stronger effect = lower value 0.991 and 0.969 | locus YHR079C, strain IRE1 (second series), stronger effect = lower value 0.991 | locus YHR079C, strain IRE1, stronger effect = lower value 0.965 | locus YHR094C, strain hxt1, stronger effect = lower value 0.992 | locus YHR129C, strain ARP1, stronger effect = lower value 0.985 | locus YHR142W, strain chs7, stronger effect = lower value 0.932 | locus YHR200W, strain rpn10, stronger effect = lower value 0.993 | locus YIL066C, strain RNR3, stronger effect = lower value 1 | locus YIL073C, strain SPO22, stronger effect = lower value 1.03 | locus YIL125W, strain kgd1, stronger effect = lower value 1 | locus YIR030C, strain dcg1, stronger effect = lower value 0.988 | locus YJL092W, strain hpr5, stronger effect = lower value 0.965 | locus YJL095W, strain BCK1 (second series), stronger effect = lower value 0.989 | locus YJL095W, strain BCK1, stronger effect = lower value 0.981 and 0.975 | locus YJL115W, strain asf1, stronger effect = lower value 0.965 | locus YJL129C, strain trk1, stronger effect = lower value 0.957 | locus YJL134W, strain LCB3, stronger effect = lower value 0.988 | locus YJL154C, strain vps35, stronger effect = lower value 0.983 | locus YJL164C, strain tpk1, stronger effect = lower value 0.966 | locus YJL166W, strain qcr8, stronger effect = lower value 1 | locus YJL168C, strain set2, stronger effect = lower value 0.983 | locus YJL187C, strain SWE1 (second series), stronger effect = lower value 0.988 | locus YJL187C, strain SWE1, stronger effect = lower value 0.981 | locus YJR043C, strain POL32, stronger effect = lower value 0.977 | locus YJR066W, strain TOR1, stronger effect = lower value 0.908
